Results as given in PubChem BioAssay (EPA / NIEHS).
Where a structure was tested more than once in an assay, its records may differ in their call. The source made the active and inactive calls. The calls were made as follows: active = hit-call score of the fitted dose curve at least 0.9, where 1 is the maximum; inactive = score below 0.9.

assay: ATG_PXRE_CIS: Attagene CIS-FACTORIAL HepG2 Assay for human Pregnane X Receptor Element (PXRE) (AID 2282957); conditions: HepG2 Attagene CIS-FACTORIAL PXRE reporter, mRNA; actives raise or lower the signal
Method: ATG_CIS is a cell-based, multiplexed-readout assay that uses HepG2, a human liver cell line, with measurements taken at 24 hours after chemical dosing in a 24-well plate.ATG_PXRE_CIS is one of 52 assay component(s) measured or calculated from the ATG_CIS assay. It is designed to make measurements of mRNA induction, a form of inducible reporter, as detected with fluorescence intensity signals by Reverse transcription polymerase chain reaction (RT-PCR) and Capillary electrophoresis technology.Data from the assay component ATG_PXRE_CIS was analyzed into 1 assay endpoint. This assay endpoint, ATG_PXRE_CIS, was analyzed with bidirectional fitting relative to DMSO as the negative control and baseline of activity. Using a type of inducible reporter, measures of mRNA for gain or loss-of-signal activity can be used to understand the reporter gene at the transcription factor-level as they relate to the gene NR1I2. Furthermore, this assay endpoint can be referred to as a primary readout, because this assay has produced multiple assay endpoints where this one serves a reporter gene function. To generalize the intended target to other relatable targets, this assay endpoint is annotated to the nuclear receptor intended target family, where the subfamily is non-steroidal.
Human liver HepG2 cells are transiently transfected with multiple reporter transcription units (MRTUs) in 6-well plates using FuGene 6 reagent (Roche; 3 ml FuGene/1 mg DNA). The MRTU constructs are regulated by a cis-regulating element (promoter). […] A major difference between the CIS and TRANS system is that in CIS activities of endogenous TFs are measured, whereas the TRANS assay evaluates changes in activities of exogenous, chimeric NR-Gal4 proteins. […] At the end of 24 hour incubation, total RNA was isolated using TriZol reagent (Invitrogen). The isolated RNA is then reverse-transcribed using oligo(dT) primer and Mo-MLV reverse transcriptase (Invitrogen) with DNAse I (Ambion) treatment for 30 min. The one-tenth of the produced cDNA was amplified by PCR using Taq DNA polymerase (Invitrogen) and two reporter sequence-specific primers. The PCR products were fluorescently labeled by primer extension with 6-arboxyfluorescein (6-FAM) 5'-labeled reporter sequence-specific primer (2 min at 95 C, 20 s at 68 C and 10 min at 72 C) and these products were digested with 5U of HpaI (New England Biolabs) for 2h at 37 C. The fragments were purified using Qiaquick PCR columns (Qiagen), analyzed on an ABI 3130xL genetic analyzer (Applied Biosystems) with peak positions identified by using a set of X-rhodamine (ROX)-labeled MapMarker1000 molecular weight standards (BioVentures). The raw capillary electrophoresis data was processed using Attagraph software (Attagene).

SMILES | AC50 | outcome
ClC(Cl)=C(Cl)C(Cl)=C(Cl)Cl | 130 µM (active) | 
C=CCc1ccc(OC)cc1 | 26.6 µM (active) | 
COS(=O)(=O)c1ccc(C)cc1 |  | inactive
O=C(O)C(F)(F)C(F)(F)C(F)(F)C(F)(F)C(F)(F)C(F)(F)F | 40.2 µM (active) | inactive
COP(=S)(OC)Oc1cc(Cl)c(Cl)cc1Cl | 26.7 µM (active) | 
CNC |  | inactive
COP(=S)(OC)Oc1ccc(Sc2ccc(OP(=S)(OC)OC)cc2)cc1 | 2.83 µM (active) | 
Cc1ccccc1N |  | inactive
O=C(Cl)c1ccc(Cl)cc1 |  | inactive
CCCCCCCCSC(=O)Oc1cc(Cl)nnc1-c1ccccc1 | 27.1 µM (active) | 
CC(C)(c1ccccc1)c1ccc(O)c(C(C)(C)c2ccccc2)c1 | 0.156 µM (active) | 
CC(Br)C(=O)O (stereo not given) |  | inactive
O=C(CCl)CCl | 49.3 µM (active) | 
O=C(OC1CCCCC1)c1ccccc1C(=O)OC1CCCCC1 | 0.58 µM (active) | 
Nc1ccc(Cl)cc1C(=O)c1ccccc1 | 6.6 µM (active) | 
CC(C)c1ccc(CO)cc1 |  | inactive
CC(C)(c1ccc(OCC2CO2)cc1)c1ccc(OCC2CO2)cc1 (stereo not given) | 8.18 µM (active) | 
Nc1cccc2ccccc12 | 25.7 µM (active) | 

SMILES | AC50 | outcome
NNC(=S)NN |  | inactive
COc1cc(-c2ccc(N)c(OC)c2)ccc1N | 25.2 µM (active) | inactive
Cc1cc(=O)[nH]o1 | 42.8 µM (active) | 
CC(C)c1cccc(C(C)C)c1O | 3.76 µM (active) | 
O=CC=O | 4.55 µM (active) | 
CCC1(c2ccc(N)cc2)CCC(=O)NC1=O (stereo not given) | 64.9 µM (active) | 
Nc1ccc(-c2ccc(N)c(Cl)c2)cc1Cl | 27.4 µM (active) | 
CCC(=O)c1ccccc1 |  | inactive
CC(=[OH+])/C=C(/C)[O-].CC(=[OH+])/C=C(/C)[O-].CC(=[OH+])/C=C(/C)[O-].[Al] |  | inactive
CC(=O)C(Cl)C(=O)N(C)C (stereo not given) |  | inactive
O=C(Nc1ccc2[nH]ccc2c1)c1cc2cc(F)ccc2n1Cc1cccc(F)c1 | 2.75 µM (active) | 
O=C/C=C/c1ccccc1 | 9.96 µM (active) | 
Clc1nc(Cl)nc(Cl)n1 | 34.9 µM (active) | 
O=C(O)C(F)(F)C(F)(F)C(F)(F)C(F)(F)C(F)(F)C(F)(F)C(F)(F)C(F)(F)C(F)(F)C(F)(F)F | 62 µM (active) | inactive
CCCCC(CC)CO[N+](=O)[O-] (stereo not given) |  | inactive
CCOC(=O)CP(=O)(OCC)OCC | 100 µM (active) | 
O=C(O)C(Cl)(Cl)Cl | 71.7 µM (active) | inactive
COC(=O)Cc1ccccc1 |  | inactive
